PLC-beta3 inh = human PLC-beta3 inhibitors, primary screen, biochemical, fluorescence | 1-phosphatidylinositol 4,5-bisphosphate phosphodiesterase beta-3 (Homo sapiens), Q01970 | Purified PLC-beta3, fluorogenic substrate | inhibition, % at 12.2 µM | 370,000 tested, 0.18% active | AID 720704, 2013;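 also: 0% = median of compound wells on plate and 100% = full blocker control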
ADAM10 inh = human ADAM10 inhibitors, primary screen, biochemical, QFRET, HTS | 370,000 tested, 0.62% active | recombinant ADAM10, EDANS/DABCYL FRET peptide cleavage, 3 h | inhibition, % at 7 µM | Disintegrin and metalloproteinase domain-containing protein 10 (Homo sapiens), O14672;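 active = inhibition above a per-campaign cutoff equal to the mean of compounds falling between control-based bounds plus 3 SD, cut at about 20% in these data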;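 also: 0% = DMSO wells while the 100% control is not disclosed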
PLC-gamma1 inh = PLC-gamma1 enzyme inhibitors, primary screen, biochemical, fluorescence, purified enzyme; 1-phosphatidylinositol 4,5-bisphosphate phosphodiesterase gamma-1 (Homo sapiens), P19174; fluorogenic substrate; inhibition, % at 12.2 µM; 370,000 tested, 0.84% active; AID 720700, 2013; in the data active = inhibition above about 9.5%
KLK7 zymogen act = proKLK7 zymogen activators, primary screen, biochemical, fluorescence intensity; purified proKLK7, EDANS-DABCYL substrate fluorescence; 100% is mature enzyme control, 0% vehicle; Kallikrein-7 (Homo sapiens), P49862; 370,000 tested, 0.9% active; activation, % at 7 µM;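 active = activation above the mean of all tested compounds plus 3 SD, computed per campaign excluding outliers beyond control limits, cut at about 13% in these data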
sPLA2-III inh = human group III sPLA2 inhibitors, primary screen, biochemical, QFRET, BODIPY PC-A2 liposome substrate; QFRET BODIPY PC-A2 liposome hydrolysis, fluorescence; inhibition, % at 12.2 µM; 370,000 tested, 0.56% active;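 active = inhibition above mean plus 3 SD of compounds lying within the high and low control bounds, cut at about 19% in these data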;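 also: 0% = median of test compound wells and 100% = no enzyme DMSO wells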
ADAM17 inh = ADAM17 inhibitors, primary screen, biochemical, QFRET | Disintegrin and metalloproteinase domain-containing protein 17 (Homo sapiens), P78536 | recombinant ADAM17, EDANS/DABCYL FRET peptide cleavage | inhibition, % at 6.95 µM | 370,000 tested, 0.83% active | AID 720648, 2013;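 active = inhibition above the mean of compounds lying between control limits plus 3 SD, set per campaign, cut at about 8.5% in these data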;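 also: 0% = DMSO-only wells as the low control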
ADAM10 ctr = ADAM10 inhibitors, counter-screen for ADAM17 exosite inhibitor project, biochemical, FRET, human ADAM10 | recombinant ADAM10, EDANS/DABCYL FRET peptide cleavage, 3 h | inhibition, % at 6.95 µM | 2,900 tested, 47% active | shares compounds with ADAM17 inh;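 active = mean inhibition over the triplicate runs exceeds the activity threshold set in the earlier primary screen, cut at about 20% in these data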;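 also: 0% = DMSO wells and 100% = marimastat wells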
ADAM17 confirm = ADAM17 inhibitors, hit retest, confirmation, biochemical, QFRET peptide cleavage | shares compounds with ADAM17 inh | recombinant ADAM17, EDANS/DABCYL QFRET peptide cleavage | inhibition, % at 6.95 µM | 2,900 tested, 65% active;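 active = mean inhibition across replicates above the hit cutoff set in the primary screen, cut at about 8.5% in these data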;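 also: 0% = DMSO wells and 100% = marimastat wells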
PLCgamma1 ctr = PLC-gamma1 enzyme inhibitors, counter-screen for PLC-beta3 inhibitor project, biochemical, fluorescence; AID 743258, 2014; shares compounds with PLC-gamma1 inh; purified PLC-gamma1, fluorogenic substrate; inhibition, % at 12.3 µM; 3,300 tested, 3.1% active; in the data active = inhibition above about 9.5%
PLCb3 confirm = PLC-beta3 inhibitor confirmation, biochemical, fluorescence, purified enzyme | 3,300 tested, 1% active | fluorogenic substrate fluorescence | inhibition, % at 12.3 µM | AID 743261, 2014 | shares compounds with PLC-gamma1 inh
sPLA2 confirm = human group III sPLA2 inhibitors, confirmation, biochemical, QFRET, triplicate. 2,000 tested, 34% active. inhibition, % at 12.2 µM. AID 743280, 2014. shares compounds with sPLA2-III inh. recombinant hGIII-sPLA2, BODIPY PC-A2 QFRET fluorescence;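 active = mean inhibition across triplicates above the hit cutoff set in the earlier primary screen, cut at about 19% in these data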;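 also: 0% = enzyme with DMSO and 100% = DMSO wells lacking enzyme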
BODIPY interf = 535nm fluorescence optical interference, confirmation, artefact control for HGIII-sPLA2 inhibitor project, biochemical, QFRET | shares compounds with sPLA2-III inh | BODIPY FL product fluorescence interference | inhibition, % at 12.2 µM | 2,000 tested, 8.5% active;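 active = average inhibition above the solvent-only control mean plus 3 SD, cut at about 6% in these data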;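 also: 0% = DMSO with substrate plus product and 100% = DMSO with substrate alone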
* marks the source's active call; other numbers are inactive results; / = not tested or not shown. In the library only some 3.4% were active in any assay of this set; here they are far more common. Rule as the data show it, unless noted: active = inhibition above about 11%; inactive = the rest.

SMILES	PLC-beta3 inh	ADAM10 inh	PLC-gamma1 inh	KLK7 zymogen act	sPLA2-III inh	ADAM17 inh	ADAM10 ctr	ADAM17 confirm	PLCgamma1 ctr	PLCb3 confirm	others
COc1ccccc1CN(C)C(=O)c1cc(C)nc2ccccc12	-6	-5	-2	-1	-1	2	/	/	/	/
COC(=O)C[C@@H]1CC[C@H]2[C@@H](COc3ccc(NC(=O)c4ccc(Cl)cc4)cc3C(=O)N2C)O1	-51	-15	12*	0	16	-10	/	/	0	2
O=S(=O)(CC1NCc2ccccc21)NC1CCCC1 (configuration not stated)	-4	-6	-3	0	10	-4	/	/	/	/
O=C(c1ccncc1)N1CCN(c2ccc(F)cc2)CC1	-1	4	2	0	5	1	/	/	/	/
Cc1ccc(F)cc1NC(=O)CCOc1ccccc1	11*	0	11*	0	-1	4	/	/	5	4
CN(C)S(=O)(=O)c1cc([N+](=O)[O-])ccc1N1CCCCCC1	9	13	10*	0	8	10*	18	11*	-3	-3
COc1ccc(-c2nnn(CC(=O)NCCc3ccc(OC)c(OC)c3)n2)cc1	-3	11	3	0	-4	0	/	/	/	/
CN(C)c1ccc(/C=N/NC(N)=S)cc1[N+](=O)[O-]	1	2	16*	0	21*	10*	28*	15*	7	8	sPLA2 confirm=20*;BODIPY interf=-2
O=C(CNS(=O)(=O)c1ccccc1)N1CCN(c2ccccn2)CC1	1	-4	3	0	5	-1	/	/	/	/
COC(=O)[C@]12C[C@H](CC(=O)NCCCN3CCCC3=O)C(=O)N(Cc3ccco3)C1=C[C@H](C1CCCC1)O[C@@H]2C	1	1	0	0	-2	-5	/	/	/	/
C[C@H]1CCCC(=O)N[C@@H](c2ccccc2)[C@@H](C)CCCC(=O)N[C@H]1c1ccccc1	2	-3	0	0	-2	-4	/	/	/	/
COc1ccc(S(=O)(=O)Nc2ccc3c(c2)C(=O)N([C@H](C)CO)C[C@H](C)[C@@H](CN(C)S(=O)(=O)c2cccs2)O3)cc1	3	3	1	0	-18	1	/	/	/	/
O=C(CNS(=O)(=O)c1ccccc1)N1CCN(c2ncccn2)CC1	-3	-18	-1	0	4	-4	/	/	/	/
Cc1ccc(C(=O)NCCN2C(=O)C3C4C=CC(C4)C3C2=O)cc1 (configuration not stated)	0	2	0	1	-1	-1	/	/	/	/
CN(CCc1ccccc1)C(C(=O)Nc1ccc2c(c1)OCCO2)c1ccnc2ccccc12 (configuration not stated)	-10	4	-4	0	-20	2	/	/	/	/
O=C(NCC1CCCCC1)c1cccc(S(=O)(=O)N2CCCC2)c1	-6	-2	1	0	2	0	/	/	/	/
N/C(=N\N=C\c1ccc2c(c1)OCO2)c1nonc1N	13*	20	9.8*	0	13	9.8*	11	6	-6	1
O=C(c1ccc(S(=O)(=O)N2CCCCCC2)cc1)N1CCN(c2ccccc2F)CC1	-1	-2	12*	0	4	4	/	/	-4	-1
O=C(O)/C=C/C(=O)NCCc1ccccc1	4	1	10*	0	12	4	/	/	-2	2
CCOC(=O)N[C@@H](Cc1cccnc1)C(=O)N1CCC[C@H]1C(=O)NCCc1ccccc1Cl	5	7	5	0	4	0	/	/	/	/
Cc1cc(C)nc(SCc2nnc(SCC(=O)Nc3c(C)cccc3C)o2)n1	8	10	11*	-1	6	0	/	/	-6	-2
Cc1cc(-n2c(C)cc(C(=O)CSc3nnc4sc5ccccc5n34)c2C)no1	11*	7	4	1	10	4	/	/	-5	-3
O=C1OCC2=C1C(c1ccccc1)CC(=O)N2c1ccc(F)cc1 (configuration not stated)	2	9	11*	0	-5	2	/	/	0	2
O=C(Cc1ccc([N+](=O)[O-])cc1)Oc1ccccc1	2	-4	9.7*	0	-49	-4	/	/	-7	-4
O=C(CNc1cccc(S(=O)(=O)N2CCCCCC2)c1)Nc1cccc([N+](=O)[O-])c1	-3	4	0	0	-41	1	/	/	/	/
Cc1ccc(/C=N\NC(=O)Cn2c(C)nc3ccccc32)o1	4	8	9.8*	1	0	1	/	/	-5	0
NC(=O)CC[C@H](NC(=O)c1ccc(F)cc1)C(=O)OCC(=O)NCc1ccc(F)cc1	4	4	10*	0	7	10*	-4	4	-2	-2
